Inconclusive results are not listed. Activity calls are given as the source filed them. Calls come from the whole dose curve; as a rule, active = well fitted inhibition curve with a large enough effect; inconclusive = small, poorly fitted or top-dose-only effect; inactive = flat fitted curve, though single readings scatter.
Columns and labels:
Test in all cases: qHTS profiling for inhibitors of Plasmodium falciparum proliferation (AID 504749); note: nearly all actives have a fitted effect of over 60% in size
Conditions in all cases: P. falciparum in erythrocytes, SYBR Green DNA, 72 h; series mostly up to 28.7 µM
CP194 = tested on: CP194
How it was run: (§1)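 SYBR Green fluorescence (ex 485 nm, em 535 nm) reports parasite DNA after 72 h compound exposure of infected red cells at 0.3% parasitemia, 2.5% hematocrit; signal normalized to 0.29 uM artemisinin and vehicle wells.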

CP201 = tested on: CP201
How it was run: as §1

CP203 = tested on: CP203
How it was run: as §1

CP215 = tested on: CP215
How it was run: as §1

CP217 = tested on: CP217
How it was run: as §1

CP237 = tested on: CP237
How it was run: as §1

CP238 = tested on: CP238
How it was run: as §1

CP247 = tested on: CP247
How it was run: as §1

CP250 = tested on: CP250
How it was run: as §1

CP252 = tested on: CP252
How it was run: as §1

CP256 = tested on: CP256
How it was run: as §1

CP260 = tested on: CP260
How it was run: as §1

CP262 = tested on: CP262
How it was run: as §1

CP265 = tested on: CP265
How it was run: as §1

CP266 = tested on: CP266
How it was run: as §1

CP268 = tested on: CP268
How it was run: as §1

CP269 = tested on: CP269
How it was run: as §1

CP286 = tested on: CP286
How it was run: as §1

CP291 = tested on: CP291
How it was run: as §1

CP211 = tested on: CP211
How it was run: as §1

Measured: Potency
Potency is the fitted concentration of half-maximal effect.

Cc1cc(C(=O)NCCc2ccc(S(=O)(=O)NC(=O)NN3CCCCCC3)cc2)no1
not listed: CP211
inactive: all other assays above

C[C@H](N)C(=O)N[C@@H](C)P(=O)(O)O
not listed: CP215 | CP260
inactive: all other assays above

c1ccc2c(c1)Sc1ccccc1N2CCN1CCCC1
active: CP194 13.5 µM | CP201 13.5 µM | CP211 13.5 µM | CP215 12 µM | CP217 7.08 µM | CP237 5.01 µM | CP238 11.2 µM | CP247 7.08 µM | CP250 11.2 µM | CP252 11.2 µM | CP256 10 µM | CP260 7.94 µM | CP265 11.2 µM | CP268 9.53 µM | CP269 15.1 µM | CP286 10 µM | CP291 13.5 µM
inactive: CP262

[O-][N+](=Nc1ccccc1)c1ccccc1
not listed: CP203
inactive: all other assays above

C[C@]12CCC(=O)C[C@@H]1CC[C@@H]1[C@@H]2CC[C@]2(C)C=CC[C@@H]12
not listed: CP237 | CP250 | CP260 | CP286
inactive: all other assays above

COc1ccc(/C=N/NC(=O)c2ccncc2)c(C(=O)O)c1OC
not listed: CP201
inactive: all other assays above

O.O.O.O.O.O.O.O=S(=O)([O-])[O-].[Co+2]
active: CP194 7.57 µM | CP201 7.57 µM | CP203 6.75 µM | CP211 9.53 µM | CP217 11.2 µM | CP238 7.94 µM | CP247 11.2 µM | CP250 11.2 µM | CP252 11.2 µM | CP256 8.91 µM | CP260 10 µM | CP265 11.2 µM | CP269 7.57 µM | CP286 10 µM | CP291 9.53 µM

O=C(O)CCC(=O)c1ccc(-c2ccccc2)cc1
not listed: CP215
inactive: all other assays above

Nc1ccc(N=Nc2ccccc2)c(N)n1
not listed: CP215
inactive: all other assays above

O=P(O)(O)OC[C@H](O)CO
not listed: CP215 | CP266
inactive: all other assays above

COc1ccc2c(=O)c(C)c(-c3ccccc3)oc2c1CN(C)C
not listed: CP215 | CP237 | CP268 | CP286 | CP291
inactive: all other assays above

O=C1NCCN1c1ncc([N+](=O)[O-])s1
not listed: CP201
inactive: all other assays above

CC12CCC(C1)C(C)(C)C2=O (stereo not drawn)
not listed: CP203
inactive: all other assays above

O=C(Nc1ccc(O)cc1)c1ccccc1O
not listed: CP203 | CP217 | CP247 | CP256 | CP265
inactive: all other assays above

COC(=O)[C@@H](N)CS
not listed: CP215
inactive: all other assays above

CSc1nc2cc(Oc3cccc(Cl)c3Cl)c(Cl)cc2[nH]1
inactive: CP262
active: CP194 13.5 µM | CP201 10.7 µM | CP211 10.7 µM | CP215 9.53 µM | CP217 3.98 µM | CP237 11.2 µM | CP238 8.91 µM | CP247 3.16 µM | CP250 2.24 µM | CP252 3.16 µM | CP256 1.78 µM | CP260 7.94 µM | CP265 2 µM | CP269 12 µM | CP286 10 µM | CP291 8.49 µM

CC(=O)[O][Al][O]C(C)=O
not listed: CP203 | CP268 | CP269 | CP291 | CP211
inactive: all other assays above

CCCc1nc(C(C)(C)O)c(C(=O)OCc2oc(=O)oc2C)n1Cc1ccc(-c2ccccc2-c2nn[nH]n2)cc1
not listed: CP215
inactive: all other assays above

Cc1ncc[nH]1
not listed: CP215
inactive: all other assays above

C#C[C@]1(O)CC[C@@H]2[C@H]3CCC4=CC(=O)CC[C@H]4[C@H]3C(=C)C[C@@]21CC
inactive: CP238 | CP250 | CP252 | CP260 | CP262 | CP265 | CP286
active: CP194 0.536 µM | CP201 0.478 µM | CP211 0.478 µM | CP215 0.478 µM | CP266 0.301 µM | CP268 0.426 µM | CP269 0.536 µM | CP291 0.426 µM

CCCCC[C@H](O)/C=C/[C@@H]1[C@H]2C/C(=C/CCCC(=O)O)O[C@H]2C[C@H]1O
not listed: CP203 | CP260
inactive: all other assays above

CCN(CC)CCOc1ccc2nc(N(C)C)sc2c1
not listed: CP215 | CP262
inactive: all other assays above

COc1ccc(C(=O)c2ccc(C)cc2)c(O)c1
not listed: CP211
inactive: all other assays above

Cc1c(C)c2c(c(C)c1OC(=O)CCC(=O)O)CC[C@@](C)(CCC[C@H](C)CCC[C@H](C)CCCC(C)C)O2
not listed: CP237 | CP260 | CP266 | CP286
inactive: all other assays above

Source: PubChem BioAssay (NCATS)
